Measured values as given in ChEMBL document CHEMBL4513216, “Probing the Open Global Health Chemical Diversity Library for Multistage-Active Starting Points for Next-Generation Antimalarials” (ACS Infect Dis, 2020).
The campaign covered roughly 69,000 compounds. About 8,600 (12%) showed an effect of 50% or more. For the sample, strong results were picked, then their nearest neighbours and some compounds at random.

What follows are molecules tested on Plasmodium berghei (assay: Screen against P. berghei liver stage (PbLuc), transformed with Luciferase, at 10uM). Conditions: tested at 10 uM.
Format: functional, HepG2

Question: For CCC1CN(CC(=O)NCCN2CCCCCC2)c2ccccc2S1 (stereo not drawn), which INHIBITION is on record?
Answer: 0.87%

Question: How did the INHIBITION turn out when Cc1ccc(-c2nc(CN3CC(n4nc(C)cc4C)C3)no2)cc1 was run?
Answer: 1.86%

Question: How did the INHIBITION turn out when COCC1CCN(c2nc(C(C)(C)C)nc3c2cnn3C)C1 (stereo not drawn) was run?
Answer: 50.1%

Question: Which INHIBITION does the source give for Cc1ccn(-c2ccccc2NCc2cscn2)n1 here?
Answer: 52.4%

Question: With COc1ccc(CCCC(=O)N2CCCC(n3cncn3)C2)cc1 (stereo not drawn) as the molecule, how does the INHIBITION read?
Answer: 54.8%

Question: Cc1cc(N2CCN(Cc3ccsc3)C(CCO)C2)nc(N)n1 (stereo not drawn) was tested. Which INHIBITION did it give?
Answer: 50.5%

Question: With CC(C)OCCN1CCC(Nc2ncc(Br)cn2)CC1 as the molecule, how does the INHIBITION read?
Answer: 28.7%

Question: CC(C)n1cc(CN2CCCN(C(=O)C3(C)CCOCC3)CC2)cn1 was tested. Which INHIBITION did it give?
Answer: 54.5%

Question: How did the INHIBITION turn out when CCc1cccc(C)c1NC(=O)NCCCN(CC)S(C)(=O)=O was run?
Answer: -17.7%

Question: How did the INHIBITION turn out when CCN(Cc1nc2c(cnn2C)c(=O)[nH]1)Cc1cccs1 was run?
Answer: 44.6%

Question: CCOC(=O)N1CCN(c2nc(CCN)nc3sc(C)c(C)c23)CC1 was tested. Which INHIBITION did it give?
Answer: 90.7%

Question: For CSCCC(=O)N1CCCC(c2ncc[nH]2)C1 (stereo not drawn), which INHIBITION is on record?
Answer: -8.66%

Question: How did the INHIBITION turn out when CCN(CC)C(=O)CN1CCCC1c1nc(C)c2c(n1)N(C)C(=O)CC2 (stereo not drawn) was run?
Answer: -0.55%

Question: Which INHIBITION does the source give for Cc1ccc(CNc2n[nH]c(C)n2)cc1 here?
Answer: 46.6%

Question: Which INHIBITION does the source give for CC(C)n1cnnc1C1CCCN(C(=O)COCc2ccccc2)C1 (stereo not drawn) here?
Answer: 2.3%

Question: How did the INHIBITION turn out when Cc1cc(C)nc(N2CC=C[C@H]2C(=O)NCc2ccc3c(c2)OCO3)n1 was run?
Answer: 25.8%

Question: For Cc1c(C2SCC(=O)Nc3c2c(O)nn3C(C)C)cnn1C (stereo not drawn), which INHIBITION is on record?
Answer: 13.1%

Question: With COc1cccc(C(=O)N2CCc3c(nc(N)[nH]c3=O)C2)c1OC as the molecule, how does the INHIBITION read?
Answer: -6.91%

Question: For CS(=O)(=O)N1CC2(CCN(C3CCCCC3)CC2)Cc2ccccc21, which INHIBITION is on record?
Answer: 32.5%

Question: Which INHIBITION does the source give for Cc1cnn(CC2CN(Cc3cccc(OCC(N)=O)c3)CCO2)c1 (stereo not drawn) here?
Answer: -2.4%

Question: For Cc1cnn(CCCNC(=O)CCC2CCCCN2C)c1 (stereo not drawn), which INHIBITION is on record?
Answer: 35.1%

Question: With CN(C)c1nccc(N2CCO[C@H]3CN(CC4CCOCC4)C[C@H]32)n1 as the molecule, how does the INHIBITION read?
Answer: 36.8%

Question: Cc1cc(C)nc(N2CCN(C(=O)c3ccc(C4CCCO4)s3)CC2)n1 (stereo not drawn) was tested. Which INHIBITION did it give?
Answer: 36.8%

Question: With Cc1ccc(CN2CC[C@H]3OCC[C@@H](c4nc(C)no4)[C@H]3C2)cc1 as the molecule, how does the INHIBITION read?
Answer: 36.4%

Question: Which INHIBITION does the source give for CCc1nc(CCNS(=O)(=O)c2cccc(C(=O)N(C)CC)c2)cs1 here?
Answer: 55.4%

Question: O=C1CC(c2ccncc2)C2(CCN(C(=O)c3cccc(F)c3)CC2)N1 (stereo not drawn) was tested. Which INHIBITION did it give?
Answer: 11.3%

Question: CNC(=O)c1cccc(CCNS(C)(=O)=O)c1 was tested. Which INHIBITION did it give?
Answer: 21.3%

Question: With CCN(C)[C@H]1CN(C(=O)c2cccc(N3CCS(=O)(=O)CC3)c2)C[C@@H]1O as the molecule, how does the INHIBITION read?
Answer: 8.74%

Question: How did the INHIBITION turn out when Cc1n[nH]c(C)c1CC(=O)NCc1ccccc1Cl was run?
Answer: 64.8%

Question: For CCC(CNC(=O)Nc1cnn(CC)c1)N1CCc2ccccc2C1 (stereo not drawn), which INHIBITION is on record?
Answer: 7.67%

Question: For Cc1nc(NC(=O)N[C@H](CO)c2ccccc2)sc1C, which INHIBITION is on record?
Answer: 7.3%

Question: How did the INHIBITION turn out when O=C(O)[C@@H]1CN(C(=O)CN2CCCCCC2)C[C@H]1c1ccccc1 was run?
Answer: -6.21%

Question: How did the INHIBITION turn out when O=C1OCCN1CCN1CCCN(Cc2ccccc2F)CC1 was run?
Answer: 15.1%

Question: Cc1nc(CC(=O)N2CCCC2c2nc(-c3ccccc3)no2)cs1 (stereo not drawn) was tested. Which INHIBITION did it give?
Answer: 38.2%

Question: How did the INHIBITION turn out when CNc1ncc(CN(C)C(=O)c2cccc(-n3cccn3)c2)cn1 was run?
Answer: 25.8%

Question: With Cc1cc(C)n(CC2CN(CC(=O)NC3CCCCC3)CCO2)n1 (stereo not drawn) as the molecule, how does the INHIBITION read?
Answer: 8.64%

Question: Which INHIBITION does the source give for CC(c1cccc(-c2nccn2CCc2cn[nH]c2)c1)N(C)C (stereo not drawn) here?
Answer: 85.9%

Question: CCCN1CCC(c2nc3ccc(-c4cccc(F)c4)cn3n2)CC1 was tested. Which INHIBITION did it give?
Answer: 47.5%

Question: How did the INHIBITION turn out when O=C(OCc1ccccc1)N1CC[C@H]2CC(CO)O[C@@H]2C1 (stereo partly drawn) was run?
Answer: 78.3%

Question: Which INHIBITION does the source give for CN(CC1(CO)CCC1)c1nc2c(c(=O)[nH]1)Cc1ccccc1OC2 here?
Answer: 57.8%

Question: How did the INHIBITION turn out when CC[C@H](C)[C@H](NC(=O)Cn1ccc2ccc(F)cc21)C(=O)OC was run?
Answer: -24.6%

Question: NC(=O)c1cccc(CNCC=Cc2ccccc2)c1 was tested. Which INHIBITION did it give?
Answer: 17.1%

Question: With O=c1cccnn1CC1CN(Cc2ccsc2)Cc2nccn2C1 (stereo not drawn) as the molecule, how does the INHIBITION read?
Answer: 40.4%

Question: Cc1cnn(CCC(=O)N2CCCC(c3cc(C)[nH]n3)C2)c1 (stereo not drawn) was tested. Which INHIBITION did it give?
Answer: 45.7%

Question: Cc1cc(N(C)C)nc(C2CCNC2)n1 (stereo not drawn) was tested. Which INHIBITION did it give?
Answer: 35%

Question: Which INHIBITION does the source give for N#Cc1cc(NC(=O)c2ccccn2)ccc1N1CCC(O)CC1 here?
Answer: -5.25%

Question: With CCNc1cc2c(nn1)CCN(C(=O)CC1CCCCC1)C2 as the molecule, how does the INHIBITION read?
Answer: 30.2%

Question: How did the INHIBITION turn out when CN1CCN([C@@H]2CCN(C3CCOC3)[C@H]2Cc2cnn(C)c2)CC1 (stereo partly drawn) was run?
Answer: 24.9%

Question: Which INHIBITION does the source give for CCn1c(C)nnc1CN(C)C1CCN(CC2CCC2)C1 (stereo not drawn) here?
Answer: -4.16%

Question: How did the INHIBITION turn out when Fc1cccc(CN2CCC3(CCCN3c3ncccn3)CC2)c1 was run?
Answer: 42.4%

Question: For N#Cc1ccc(F)c(CNc2ccc(F)cc2OCCO)c1, which INHIBITION is on record?
Answer: 10.9%

Question: With O=C(NCCCn1cncn1)N1CCC(N2CCCCC2)CC1 as the molecule, how does the INHIBITION read?
Answer: -17.167%

Question: Cc1cnn(CC2CCCCN2C(=O)Cc2c(C)nn(C)c2C)c1 (stereo not drawn) was tested. Which INHIBITION did it give?
Answer: 7.08%
